Results as given in the supplement of paper PMC10127200.
Where a name gives a salt, the structure may show the parent alone.

Tests used:
Test in all cases: Euclidean distance of Cell Painting phenotypic profile (signed KS, 77 features) to DMSO centroid (dimensionless distance); 5 or 10 uM (library dependent); higher = stronger phenotypic change vs DMSO (phenoactivity)
Conditions in all cases: 48 h
786-O = tested on: 786-O
Outline: (§1)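 Library compounds were applied at 10 or 5 uM, depending on the library, with 0.1% DMSO final, for 48 h to five cancer lines and a healthy fibroblast line. After staining, cells were imaged confocally at 20X across 9 fields per well, and Harmony extracted 77 features, each scored as a signed Kolmogorov-Smirnov statistic against vehicle wells on the same plate. Phenoactivity is the Euclidean distance between each profile and the median vehicle profile, with profiles first plate-position corrected, correlation-weighted and averaged over replicates at the top dose.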

A549 = tested on: A549
Outline: as §1

DU145 = tested on: DU145
Outline: as §1

FB = tested on: FB
Outline: as §1

HEPG2 = tested on: HEPG2
Outline: as §1

OVCAR4 = tested on: OVCAR4
Outline: as §1

Structure (SMILES) | Euclidean distance (786-O) | Euclidean distance (A549) | Euclidean distance (DU145) | Euclidean distance (FB) | Euclidean distance (HEPG2) | Euclidean distance (OVCAR4)
O=C(Nc1cccc(C(F)(F)F)c1)Nc1cc(S(=O)(=O)NC2CC2)ccc1-c1ccsc1 | 0.684 | 1.29 | 1.11 | 1.51 | 2.45 | 1.01
CC(C)(C#N)c1cc(Cn2cncn2)cc(C(C)(C)C#N)c1 [Anastrozole] | 1.11 | 0.727 | 0.702 | 0.902 | 0.572 | 1.41
CN1CCC(=C2c3ccccc3CCn3c(C=O)cnc32)CC1 [Alcaftadine] | 1.07 | 0.581 | 1.26 | 1.66 | 0.597 | 1.22
CNCC(=O)O [Sarcosine] | 1.77 | 0.92 | 1.05 | 1.13 | 0.831 | 1.75
C#C[C@]1(O)CC[C@H]2[C@@H]3CCC4=CCCC[C@@H]4[C@H]3CC[C@@]21C [Lynestrenol] | 1.13 | 1.3 | 1.48 | 1.17 | 0.777 | 1.41
COc1ccc(COc2cc3oc(=O)c4cc(C(C)O)ccc4c3cc2OC)cc1 (stereo not given) [Palomid 529 (P529)] | 1.8 | 1.25 | 1.29 | 1.02 | 1.33 | 1.06
CCC(=O)N1CC[C@H](Nc2ncnc3c2CN(c2cnc(OC)c(C(F)(F)F)c2)CC3)C1 [leniolisib(CDZ 173)] | 1.06 | 1.1 | 1.67 | 1.76 | 0.969 | 1.59
NCCc1c[nH]cn1 [Histamine] | 1.05 | 1.15 | 1.33 | 1.24 | 1.08 | 1.27
CC(=O)O[C@]1(C(C)=O)CC[C@H]2[C@@H]3C=C(C)C4=CC(=O)CC[C@]4(C)[C@H]3CC[C@@]21C [Megestrol Acetate] | 1.71 | 1.65 | 1.57 | 1.46 | 1.89 | 1.61
CCOC(=O)[C@H](CCc1ccccc1)N[C@@H](C)C(=O)N(CC(=O)O)C1Cc2ccccc2C1 [Delapril Hydrochloride] | 1 | 1.15 | 0.898 | 1 | 0.353 | 1.06
O=C(Cc1cccc(OC(F)(F)F)c1)Nc1ccc(CCCCc2nnc(NC(=O)Cc3ccccn3)s2)nn1 | 2.27 | 2.41 | 1.99 | 3.38 | 2.75 | 2.28
Cc1ccc(C(=O)C(C)CN2CCCCC2)cc1 (stereo not given) [Tolperisone HCl] | 0.966 | 0.611 | 1.08 | 0.909 | 0.439 | 0.725
CC(CNC(=O)c1cccnc1)NC(=O)c1cccnc1 (stereo not given) [Nicaraven] | 1.31 | 0.748 | 1 | 1 | 2.29 | 1.91
Cc1cc(Nc2nc(N[C@@H](C)c3ccc(F)cc3)c(C#N)cc2F)n[nH]1 | 3.5 | 3.48 | 2.73 | 2.42 | 2.18 | 2.77
COc1ccc(-c2ccc3ncc4c(c3c2)n(-c2ccc(N3CCNCC3)c(C(F)(F)F)c2)c(=O)n4C)cn1 | 6.24 | 5.51 | 7.61 | 6.11 | 5.69 | 5.98
CCN1CCN(Cc2ccc(Nc3ncc(F)c(-c4cc(F)c5nc(C)n(C(C)C)c5c4)n3)nc2)CC1 | 5.75 | 5.05 | 5.66 | 4.66 | 3.78 | 5.2
CC[N+](CC)(CC)CCOc1cccc(OCC[N+](CC)(CC)CC)c1OCC[N+](CC)(CC)CC [Gallamine Triethiodide] | 0.82 | 0.878 | 1.08 | 1.22 | 1.06 | 1.04
CN1CCN2c3ccccc3Cc3ccccc3C2C1 (stereo not given) [Mianserin HCl] | 2.29 | 2.41 | 0.876 | 2.86 | 1.34 | 2.29
Cc1coc2c1C(=O)C(=O)c1c-2ccc2c1CCCC2(C)C [Tanshinone IIA] | 1.26 | 2.73 | 0.982 | 1.04 | 1.54 | 1.36
O=C(O)P(=O)(O)O [Foscarnet Sodium] | 1.83 | 0.762 | 1.18 | 0.986 | 0.776 | 1.11
C=C1CC[C@@H]2[C@](C)(CO)[C@H](O)CC[C@@]2(C)[C@H]1C/C=C1\C=COC1=O [Dehydroandrographolide] | 1 | 0.867 | 0.554 | 0.87 | 0.517 | 1.29
Nc1ccc(S(=O)(=O)Nc2ccc(Cl)nn2)cc1 [Sulfachloropyridazine] | 1.32 | 1.01 | 0.856 | 0.835 | 0.669 | 1.25
NC(=O)N[C@@H](CCC(=O)O)C(=O)O [Carglumic Acid] | 1.22 | 0.653 | 0.949 | 1.06 | 0.389 | 0.68
Oc1ccc(OCc2ccccc2)cc1 [Monobenzone] | 2.36 | 2.32 | 2.56 | 1.45 | 0.99 | 2.11
C[C@]12CCC(=O)C=C1CC[C@@H]1[C@@H]2C(=O)C[C@@]2(C)[C@H]1CC[C@]2(O)C(=O)CO [Cortisone] | 1.73 | 0.941 | 1.11 | 1.27 | 0.411 | 1
